Values joined by “and” are separate entries in the source; they are usually repeats but may differ in a detail not shown here. Identical values can stand only once. Records with an inconclusive call do not appear. Active and inactive are the calls of the source. Calls follow the shape of the dose curve; as a rule, active = well fitted curve in the direction sought with a large enough effect; inconclusive = small, poorly fitted or top-dose-only effect, or another doubt; inactive = no such curve, though single readings can be large; an effect the other way counts as inactive or inconclusive.
Columns and labels:
[1] = P-glycoprotein substrates identified in KB-8-5-11 adenocarcinoma cell line, qHTS therapeutic library screen (AID 1346987); also: nearly all actives have a fitted effect of over 65% in size
In short: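 Luminescence from CellTiter-Glo, read 5 min after addition, quantified survival of KB-8-5-11 (P-gp-overexpressing) cells exposed to compounds for 72 h. AC50 was derived from concentration-response curves.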

[2] = NS1 protein of Zika virus - qHTS assay to identify small molecule inhibitors in human HEK 293 cells (AID 1347053); also: nearly all actives have a fitted effect of over 55% in size;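 as to activity change, negative = inhibition: series mostly up to about 46 µM; plate controls were infected untreated cells for no effect and uninfected cells for full effect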
In short: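 Read-out is a two-antibody TR-FRET for ZIKV NS1, normalized between uninfected cells and infected cells. Compound added 1 h before MR766 infection at MOI 0.5; human HEK 293 cells incubated 24 h, 37 C.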

[3] = qHTS of pediatric cancer cell lines to identify multiple opportunities for drug repurposing: Primary screen for TC32 cells (AID 1347089); also: nearly all actives have a fitted effect of over 60% in size; as to activity change, negative = cytotoxic: % is scaled to controls: 0 for no effect and ±100 for the full control effect
In short: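 Luminescent ATP read-out (CellTiter-Glo) of metabolically active TC32 cells after 48 h exposure. Concentration-response curves came from 11-point (MIPE, 0.78 nM–46 µM) or 8-point (NPC, 0.59 nM–46 µM) primary titrations; follow-up used 11 points.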

[4] = qHTS of pediatric cancer cell lines to identify multiple opportunities for drug repurposing: Primary screen for DAOY cells (AID 1347090); also: nearly all actives have a fitted effect of over 55% in size;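 as to activity change, negative = cytotoxic: series mostly up to about 46 µM; plate controls were DMSO for no effect and bortezomib for full effect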
In short: (§1)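 Viability measured as metabolically active cells via CellTiter-Glo luminescence following 48 hours of compound exposure, 11-point dilutions in confirmatory testing. 500-1,000 cells/well plated 5 hours before dosing; controls were DMSO and 2.3 µM bortezomib.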

[5] = qHTS of pediatric cancer cell lines to identify multiple opportunities for drug repurposing: Primary screen for SJ-GBM2 cells (AID 1347091);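 as to activity change, negative = cytotoxic: plate controls were DMSO neutral control for no effect and bortezomib for full effect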
In short: as §1

[6] = qHTS of pediatric cancer cell lines to identify multiple opportunities for drug repurposing: Primary screen for A673 cells (AID 1347092); also: nearly all actives have a fitted effect of over 45% in size; as to activity change, negative = cytotoxic: % is scaled to controls: 0 for no effect and ±100 for the full control effect
In short: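 Cell viability of A673 measured by CellTiter-Glo ATP luminescence after 48 hours compound exposure. Dilution series spanned 0.78 nM to 46 µM (MIPE, 11-point) or 0.59 nM to 46 µM (NPC, 8-point); bortezomib 2.3 uM positive control.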

[7] = qHTS of pediatric cancer cell lines to identify multiple opportunities for drug repurposing: Primary screen for SK-N-MC cells (AID 1347093);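 as to activity change, negative = cytotoxic: series mostly up to about 46 µM; plate controls were DMSO neutral control for no effect and bortezomib for full effect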
In short: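 Metabolically active cells were quantified by ATP-dependent luminescence (CellTiter-Glo, 15 min at room temperature) following 48 h treatment. Cells had been plated at 500-1,000 per well and settled for 5 h beforehand.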

[8] = qHTS of pediatric cancer cell lines to identify multiple opportunities for drug repurposing: Primary screen for BT-37 cells (AID 1347094);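 as to activity change, negative = cytotoxic: series mostly up to about 57 µM; plate controls were DMSO for no effect and bortezomib for full effect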
In short: (§2)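 CRCs from 8- or 11-point titrations (lowest final 0.59 nM NPC, 0.78 nM MIPE). Cell viability: CellTiter-Glo after 48 h incubation, 15 min room-temperature development, luminescence imaging.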

[9] = qHTS of pediatric cancer cell lines to identify multiple opportunities for drug repurposing: Primary screen for NB-EBc1 cells (AID 1347095);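 as to activity change, negative = cytotoxic: plate controls were DMSO neutral control for no effect and bortezomib for full effect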
In short: as §2
Potency is read from the fitted curve at half-maximal effect.

CC1COC2(CCN(c3nc(=O)c4cc(C(F)(F)F)cc([N+](=O)[O-])c4s3)CC2)O1 (configuration not stated)
inactive: Potency [1] | Potency [2] | Potency [3] | Potency [4] | Potency [5] | Potency [6] | Potency [7] | Potency [8] | Potency [9]

CC(C)CC(=O)Nc1n[nH]c2c1CN(C(=O)C1CCN(C)CC1)C2(C)C
inactive: Potency [1]
active: Potency [2] 26.4 µM | Potency [3] 5.87 µM | Potency [4] 11.8 µM | Potency [5] 1.48 µM | Potency [6] 0.187 µM | Potency [7] 0.0526 µM | Potency [8] 0.485 µM

Nc1ncnc2c1c(-c1cccc(OCc3ccccc3)c1)cn2C1CC(CN2CCCC2)C1 (configuration not stated)
active: Potency [1] 16.6 µM and 6.51 µM | Potency [3] 6.58 µM | Potency [5] 20.9 µM | Potency [6] 18.7 µM | Potency [9] 4.69 µM
inactive: Potency [2] | Potency [4]

CNC(=O)c1cc(Oc2ccc(NC(=O)Nc3cc(C(C)(C)C)nn3-c3ccc4ncccc4c3)c(F)c2)ccn1
active: Potency [1] 18.7 µM | Potency [4] 18.7 µM | Potency [5] 1.32 µM | Potency [6] 5.9 µM | Potency [9] 2.35 µM
inactive: Potency [2] | Potency [3]

CCN(CC)CCNC(=O)c1ccc2nc(-c3ccccc3)c(-c3ccc(CN4CCC(n5c(=O)[nH]c6ccccc65)CC4)cc3)nc2c1
active: Potency [1] 3.72 µM | Potency [2] 3.32 µM | Potency [3] 18.6 µM | Potency [4] 23.5 µM | Potency [5] 16.6 µM | Potency [6] 1.18 µM | Potency [8] 10.9 µM

COc1ccc(C(=O)CC2(O)C(=O)Nc3c(Cl)ccc(Cl)c32)cc1 (configuration not stated)
active: Potency [1] 2.64 µM and 1.16 µM | Potency [2] 1.05 µM | Potency [3] 7.39 µM | Potency [4] 3.72 µM | Potency [5] 1.18 µM | Potency [6] 2.35 µM | Potency [7] 1.18 µM | Potency [9] 0.418 µM

COc1ccc2c(OCc3nnc4ccc(-c5ccccc5)nn34)ccnc2c1
inactive: Potency [1] | Potency [2] | Potency [3] | Potency [4] | Potency [6] | Potency [9]

CC[C@H]1CN2CCc3cc(OC)c(OC)cc3[C@H]2C[C@@H]1C[C@@H]1NCCc2cc(OC)c(OC)cc21
active: Potency [1] 1.18 µM | Potency [2] 0.118 µM | Potency [3] 1.17 µM | Potency [4] 0.935 µM | Potency [5] 0.209 µM | Potency [6] 0.118 µM | Potency [9] 0.935 µM

CC(C)(C)c1cc(NC(=O)Nc2ccc(-c3cn4c(n3)sc3cc(OCCN5CCOCC5)ccc34)cc2)no1
active: Potency [5] 14.8 µM
inactive: Potency [1] | Potency [2] | Potency [3]

COc1ccc(CC2c3cc(OC)c(OC)cc3CC[N+]2(C)CCC(=O)OCCCCCOC(=O)CC[N+]2(C)CCc3cc(OC)c(OC)cc3C2Cc2ccc(OC)c(OC)c2)cc1OC (configuration not stated)
inactive: Potency [1] | activity change, negative = inhibition [2] -9.69% [at 9.2 µM] | activity change, negative = cytotoxic [3] -1.18% [at 9.17 µM] | activity change, negative = cytotoxic [4] -5.91% [at 9.22 µM] | activity change, negative = cytotoxic [5] 27.6% [at 9.22 µM] | activity change, negative = cytotoxic [6] -4.72% [at 9.22 µM] | activity change, negative = cytotoxic [7] -16.8% [at 9.22 µM] | activity change, negative = cytotoxic [8] 6.03% [at 11.5 µM] | activity change, negative = cytotoxic [9] 16.9% [at 9.22 µM]

C[C@@H]1CN(CC(=O)Nc2ccc3c(c2)Cc2cccc(-c4cc(=O)cc(N5CCOCC5)o4)c2S3)C[C@H](C)O1
inactive: Potency [1] | Potency [3]
active: Potency [2] 18.7 µM | Potency [5] 14.8 µM | Potency [6] 14.8 µM | Potency [7] 4.18 µM | Potency [9] 18.7 µM

CN1CCN(Cc2ccc(NC(=O)Nc3ccc(Oc4cc(NC(=O)C5CC5)ncn4)cc3)cc2C(F)(F)F)CC1
active: Potency [1] 5.8 µM | Potency [2] 1.18 µM | Potency [3] 0.294 µM | Potency [4] 0.59 µM | Potency [5] 0.372 µM | Potency [6] 0.148 µM | Potency [8] 0.544 µM | Potency [9] 0.935 µM

COc1ccc(-n2nc(C(N)=O)c3c2C(=O)N(c2ccc(N4CCCCC4=O)cc2)CC3)cc1
active: Potency [6] 9.35 µM | Potency [8] 12.2 µM
inactive: Potency [1] | Potency [2] | Potency [3] | Potency [4] | Potency [5] | Potency [7]

CN[C@H]1CCc2cc(OC)c(OC)c(OC)c2-c2ccc(OC)c(=O)cc21
active: Potency [1] 18.7 nM and 1.16 µM | Potency [2] 0.0083 µM | Potency [3] 0.037 µM | Potency [4] 0.0037 µM | Potency [5] 0.001 µM | Potency [6] 0.0012 µM | Potency [9] 0.001 µM

O=C1CCC[C@@H]2[C@H]3CCC[N+]4([O-])CCC[C@@H](CN12)[C@@H]34 (some centres not stated)
inactive: Potency [1] | Potency [2] | Potency [3] | Potency [4] | Potency [5] | Potency [6] | Potency [7] | Potency [9]

COC(=O)C[C@](O)(CCCC(C)(C)O)C(=O)O[C@@H]1C(OC)=C[C@]23CCCN2CCc2cc4c(cc2[C@H]13)OCO4
inactive: Potency [2] | Potency [3] | Potency [5] | Potency [6] | Potency [8] | Potency [9]
active: Potency [1] 8.2 µM
